Hits are enriched below; roughly 5.7% of the tested compounds scored in any of these assays.
GRIN3A LBD mod: modulates the human NR3A ligand-binding domain. actives 2.5% (n = 340,000). AID 1259313. NR3A LBD differential scanning fluorimetry, Tm shift; 0% = protein alone, 100% = glycine-bound protein. Tm shift relative to glycine control, % at 25 µM;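 active = melting temperature shift of at least 10% of the positive control shift, at one fixed dose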
rCAG RNA binder: r(CAG) repeat RNA binding; TO-PRO-1 dye displacement fluorescence; actives 1.3% (n = 370,000); AID 651821; inhibition, % at 3 µM;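 active = inhibition above the plate cutoff, the mean of all test compounds on that plate plus 3 SD, cut at about 35% in these data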;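 also: higher means more dye released from RNA so lower well fluorescence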
FAS TE block: blocks the thioesterase domain of human fatty acid synthase; P49327; recombinant FAS-TE, OMFH fluorogenic substrate, fluorescence endpoint; inhibition, % at 15 µM; actives 0.67% (n = 360,000); AID 602261;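 active = compounds whose normalised, plate-corrected inhibition of enzyme fluorescence in the single-dose primary screen is 50% or more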
Myeloid diff 2: myeloid differentiation induction; ER-HoxA9 myeloid progenitors, lysozyme-GFP differentiation, flow cytometry; calls only at 10 µM; actives 1% (n = 360,000); AID 624256;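 active = normalized GFP-positive differentiation at or above the plate's own cutoff, the solvent-only control mean plus 3 SD; inconclusive = no clear call, values can overlap the other calls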;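 also: cells exposed to compound for four days before flow analysis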
MPTP block: inhibitors of mitochondrial permeability transition pore | actives 1.4% (n = 360,000) | inhibition, % at 10 µM | AID 602449 | isolated mouse mitochondria, Ca2+ swelling absorbance, 30 min;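 active = inhibition of 50% or more, scaled per plate between neutral and stimulator controls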
MPTP counter: Rhodamine 123 counter-screen of mitochondrial pore hits; shares compounds with MPTP block; isolated mitochondria, membrane potential, Rhodamine 123 fluorescence; inhibition, % at 10 µM; actives 78% (n = 5,000); AID 624504; in the data active = inhibition above about 22%
MPTP swell DR: dose response confirmation of mitochondrial permeability transition pore inhibitors | shares compounds with MPTP block | isolated mitochondria swelling, absorbance | IC50, µM | actives 58% (n = 780); in the data active = IC50 below about 20 µM
MPTP cs DR: MPTP inhibitor counter-screen activity, dose response; AID 651564; shares compounds with MPTP block; IC50, µM; actives 49% (n = 780); isolated mitochondria counterscreen, fluorescence read-out; in the data active = IC50 below about 80 µM
Of the large screens only hits and unclear results are named; the others gave an inactive call (follow-up assays come after a bar, where shown).

Cc1ccc(-n2nc3ccc(N)cc3n2)cc1Cl	none
COc1ccc(Cn2c(NC(=O)c3ccccc3)nc(Cc3ccccc3)c2Cc2ccccc2)c(OC)c1	none (no result: GRIN3A LBD mod, FAS TE block, Myeloid diff 2, MPTP block)
FC(F)Oc1ccc(NC(=S)NC23CC4CC(CC(C4)C2)C3)cc1	GRIN3A LBD mod 11.6, MPTP block 53.6 | MPTP counter 95.5
Cc1ccc(CNCCC2=CCCCC2)cc1	MPTP block 65 | MPTP counter inactive | MPTP swell DR 19 | MPTP cs DR 48
Cc1ccc(Cl)cc1-c1cc(C(=O)NCc2cc(C(F)(F)F)cc(C(F)(F)F)c2)[nH]n1	MPTP block 95.7 (no result: GRIN3A LBD mod) | MPTP counter 82.7
Cc1ccc(NS(=O)(=O)c2ccc(C(=O)NC3CCN(Cc4ccccc4)CC3)cc2)cc1	MPTP block 59.5 | MPTP counter 21.8
Cn1c(N)c(C(=O)CSc2nnc(C3CC3)n2Cc2ccccc2)c(=O)[nH]c1=O	none
CS(=O)(=O)N1CCCC(C(=O)Nc2ccccc2)C1 (stereo not drawn)	none
CC(C)c1ccc(OCC(=O)Nc2ccncc2)cc1	MPTP block 74 | MPTP counter 71
Cc1ccc(-c2nn(-c3ccccc3)cc2CSC(=N)N)cc1	MPTP block 99.1 | MPTP counter inactive | MPTP swell DR 5.55 | MPTP cs DR 40.6
O=C(CSc1nc2ccccc2o1)NN=C/C=C/c1ccccc1	none (no result: GRIN3A LBD mod, FAS TE block, Myeloid diff 2, MPTP block)
C#CCN1CC(N(C)CCOC(=O)c2ccc(F)cc2)CS1(=O)=O (stereo not drawn)	none (no result: GRIN3A LBD mod, FAS TE block, Myeloid diff 2, MPTP block)
CC(=O)N1CCc2cc(S(=O)(=O)NCCC3=CCCCC3)ccc21	MPTP block 61.1 | MPTP counter 81.7
Cc1ccc(F)cc1-c1cc(C(=O)NCc2cc(C(F)(F)F)cc(C(F)(F)F)c2)[nH]n1	MPTP block 69.0 (no result: GRIN3A LBD mod) | MPTP counter 101.0
CC(C)n1ncc2c(C(=O)Nc3cccc(C#N)c3)cc(C3CC3)nc21	MPTP block 73 | MPTP counter 85
COc1ccc(S(=O)(=O)N2CCOCC2)cc1NC(=O)COC(=O)CCOc1ccc(C)cc1	none
COc1ccc(-c2csc(-n3ncc(C(=O)O)c3C(F)(F)F)n2)cc1	none
CCOC(=O)c1c(-c2ccccc2)csc1NC(=O)CSc1nnc(C)s1	MPTP block 67.4 | MPTP counter 46.3
CCOC(=O)Cc1csc2nc(-c3ccccc3)cn12	none (no result: GRIN3A LBD mod, FAS TE block, Myeloid diff 2, MPTP block)
COc1ccc(OC)c(CN(CC(F)(F)F)S(=O)(=O)c2ccccc2Br)c1	none (no result: GRIN3A LBD mod, FAS TE block, Myeloid diff 2, MPTP block)
CC(=O)C(/C=N/c1cc(-c2ccc(C)cc2)nn1-c1ccccc1)=C(\C)O	none
Fc1ccc(NC(=S)Nc2ccccc2OC(F)F)cc1Cl	MPTP block 100 | MPTP counter 76
Fc1ccc2nc(Nc3nc4c(F)cc(F)cc4s3)sc2c1	GRIN3A LBD mod 34.3, MPTP block 97.0 | MPTP counter 71.2
CC1CCc2c(sc(NC(=S)NC(=O)c3ccccc3)c2C#N)C1 (stereo not drawn)	MPTP block 66 | MPTP counter 70
CC(C)=CC(=O)NCC1CCN(C(=O)C(=O)c2cc3ccccc3o2)CC1	none (no result: GRIN3A LBD mod, FAS TE block, Myeloid diff 2, MPTP block)
O=C(C1CCCN(S(=O)(=O)c2ccc(Br)cc2)C1)N1CCN(Cc2ccccc2)CC1 (stereo not drawn)	none
Cc1ccc(NC(=O)C2CCN(S(=O)(=O)c3cc([N+](=O)[O-])ccc3Cl)CC2)nc1	MPTP block 81 | MPTP counter 80
CCOC(=O)c1ccc(NC(=S)NCCc2ccc(F)cc2)cc1	GRIN3A LBD mod 24, MPTP block 85 | MPTP counter 79
O=C(OCCN1CCN(C2CN(Cc3cn(Cc4ccccc4C(F)(F)F)nn3)S(=O)(=O)C2)CC1)c1cc2ccccc2o1 (stereo not drawn)	none (no result: GRIN3A LBD mod, FAS TE block, Myeloid diff 2, MPTP block)
COC(=O)[C@]12C[C@H](CC(=O)NCCCCc3ccccc3)C(=O)N(Cc3ccc(Cl)cc3Cl)C1=C[C@H](C(C)(C)C)O[C@@H]2C	none (no result: GRIN3A LBD mod, FAS TE block, Myeloid diff 2, MPTP block)
O=C(Nc1nc2ccccc2s1)Nc1ccc(F)cc1F	none
CC1(C(=O)Nc2ccc3[nH]ncc3c2)CCN1C(=O)Cc1ccc(-c2ccccc2)cc1 (stereo not drawn)	none (no result: GRIN3A LBD mod)
N#Cc1cccc(NC(=O)COc2ccc(-n3ccnc3)cc2)c1	MPTP block 62 | MPTP counter inactive | MPTP swell DR inactive | MPTP cs DR 19
Cc1nc2ccccc2n1CSc1ccccc1	none
N#CC(C#N)=C1NC2(CCCCC2)Cc2ccccc21	none
CCn1c(O)c(C=Nc2ccccc2)sc1=S	none (no result: FAS TE block, Myeloid diff 2, MPTP block)
Nc1cc(S(=O)(=O)Nc2cc(Cl)ccc2Cl)ccc1N1CCOCC1	MPTP block 61.1 | MPTP counter inactive | MPTP swell DR inactive | MPTP cs DR 54.5
CCCn1c(=O)c(C(=O)NC(C)c2ccccc2)c(O)c2ccccc21 (stereo not drawn)	none
Cc1ccc(C(=O)NNC(=S)Nc2cccc(Cl)c2Cl)cc1[N+](=O)[O-]	GRIN3A LBD mod 18.0, MPTP block 103.3 (no result: rCAG RNA binder) | MPTP counter 84.9
S=C(NCc1ccccc1)Nc1cccc(Cl)c1	MPTP block 97 | MPTP counter 101
CCCC[C@@H]1CCCO[C@@](C(=O)NCc2ccccn2)(C(F)(F)F)C1	none
C=C(C)Cn1c(SCC)nc2ccccc2c1=O	none
Cc1cc(C)c[n+](-c2[nH]c(=O)sc2/C=N/N=C(\[O-])c2cccnc2)c1	none
CCOC(=O)N1CCC(NC(=O)C2CCCN(Cc3nc(-c4cccc(Cl)c4)oc3C)C2)CC1 (stereo not drawn)	MPTP block 94 | MPTP counter 51
COc1ccc(Nc2ccc(OC)cc2)cc1	none
COc1ccc(CCNC(=O)c2cc(-c3ccc(Cl)c(Cl)c3)oc2C)cc1	MPTP block 91 | MPTP counter 91
Cc1ccc(OCC(O)CN2CCN(c3ccc(C)cc3)CC2)cc1 (stereo not drawn)	none
C[C@@]12C(=O)N(c3cccc(F)c3)C(=O)N1[C@H](c1ccc(Cl)cc1)[C@@H]1C(=O)N(C3CCCCC3)C(=O)[C@@H]12	none
CCN(c1ccccc1)S(=O)(=O)c1ccc(N)c(OC)c1	none
Cc1sc(NC(=O)/C=C/c2ccco2)c(C(=O)OC(C)C)c1C	MPTP block 52.2 | MPTP counter inactive | MPTP swell DR inactive | MPTP cs DR inactive
O=[N+]([O-])c1ccc2c(c1)-c1ccccc1C2=NO	none
CC(C)(C)OC(=O)NCc1cc2c(cc1/C=C/S(=O)(=O)NC1CCCC1)OCO2	none (no result: GRIN3A LBD mod, FAS TE block, Myeloid diff 2, MPTP block)
O=[N+]([O-])c1cccc(-c2nnc(C34CC5CC(CC(C5)C3)C4)o2)c1	none

Source: PubChem
